Laboratory results from PubChem BioAssay (NCATS).
Records with an inconclusive call do not appear. Activity calls are given as the source filed them. Unless noted, calls follow the shape of the dose curve; as a rule, active = well fitted curve in the direction sought with a large enough effect; inconclusive = small, poorly fitted or top-dose-only effect, or another doubt; inactive = no such curve, though single readings can be large; an effect the other way counts as inactive or inconclusive.

Experiments:
[1] = qHTS assay for environmental chemicals that activate the Aryl hydrocarbon Receptor (AhR) signaling pathway (AID 651777); conditions: 1A2-DRE human hepatoma cells, luciferase, 24 h; activation: stronger effect = higher value; also: % of control where 0% means no effect; nearly all actives have a fitted effect of over 15% in size
In short: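 Concentration–response screening used 1,200 1A2-DRE cells per well, 24 hr compound exposure (37 C, 5% CO2), and One-Glo luminescence as the AhR-driven CYP1A2 reporter signal.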

[2] = biological target: Peroxisome proliferator-activated receptor alpha (Homo sapiens) (UniProt Q07869); assay: qHTS assay for small molecule agonists of the peroxisome proliferator-activated receptor alpha (PPARalpha) signaling pathway (AID 651778); conditions: PathHunter PPARalpha complementation, chemiluminescence, 6 h; max response: stronger effect = higher value; also: % of control where 0% means no effect
In short: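 Chemiluminescence from complemented enzyme reported PPARalpha activation in cells after 6 hr of compound treatment at 37 C. The detection reagent was incubated for 60 min at room temperature, and compounds were scored as agonists.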

[3] = qHTS assay for small molecule agonists of the antioxidant response element (ARE) signaling pathway measured by Nrf2-dependant transcriptional activity - cell viability counter screen (AID 720653; active = well fitted curve in the direction sought with a large enough effect in the repeat runs; an effect the other way counts as inactive or inconclusive; also: % is scaled to controls: 0 for no effect and ±100 for the full control effect); conditions: ARE-bla HepG2 viability, CellTiter-Glo ATP luminescence, 16 h; max response: stronger effect = lower value
In short: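 Cytotoxicity counter screen: intracellular ATP quantified by CellTiter-Glo luminescence in the same ARE-bla HepG2 plates, after 16 h compound exposure and a 2 h beta-lactamase substrate step.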

[4] = qHTS assay for cell viability of HEK293 cells (AID 743288); conditions: ATP luminescence (CellTiter-Glo), 18 h; max response: stronger effect = lower value; also: % is scaled to controls: 0 for no effect and ±100 for the full control effect; nearly all actives have a fitted effect of over 50% in size
In short: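 Steps: plate 2,000 parental HEK293 cells per well; incubate ≥5 h, 37 C; add compounds in DMSO; incubate 18 h, 37 C; add CellTiter-Glo; wait 30 min at room temperature; read luminescence.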

[5] = qHTS assay for cell viability of the p53RE-bla HCT-116 cell line (AID 743292); also: % is scaled to controls: 0 for no effect and ±100 for the full control effect; nearly all actives have a fitted effect of over 55% in size
In short: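 Compound-exposed HCT-116 (p53RE-bla) cells, 4,000 per well, were kept 16 h at 37 C following a 5 h preincubation. Cell number was estimated from total ATP by CellTiter-Glo luminescence read after 30 min at room temperature.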

[6] = biological target: Nuclear receptor subfamily 1 group I member 2 (Rattus norvegicus) (UniProt Q9R1A7); assay: qHTS assay for small molecule activators of the rat pregnane X receptor (rPXR) signaling pathway (AID 651751; call rule not given here; also: 0% is about no effect); conditions: rPXR reporter cells, luciferase (One-Glo), 24 h
Chain of Nuclear receptor subfamily 1 group I member 2 (Rattus norvegicus) (Q9R1A7 whole entry, looked up): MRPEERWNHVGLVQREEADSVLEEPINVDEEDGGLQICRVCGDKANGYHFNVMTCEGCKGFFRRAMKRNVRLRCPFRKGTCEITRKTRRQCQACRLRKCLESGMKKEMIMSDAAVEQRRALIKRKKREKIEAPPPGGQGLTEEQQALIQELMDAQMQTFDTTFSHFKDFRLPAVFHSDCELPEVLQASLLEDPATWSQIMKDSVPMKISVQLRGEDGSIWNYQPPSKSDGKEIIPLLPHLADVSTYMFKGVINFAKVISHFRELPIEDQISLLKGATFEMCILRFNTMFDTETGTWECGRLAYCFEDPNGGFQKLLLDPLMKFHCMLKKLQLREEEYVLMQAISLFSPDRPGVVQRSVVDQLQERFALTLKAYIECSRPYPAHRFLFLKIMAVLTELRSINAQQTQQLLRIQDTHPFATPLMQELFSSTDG

Chain of Peroxisome proliferator-activated receptor alpha (Homo sapiens) (Q07869 whole entry, looked up): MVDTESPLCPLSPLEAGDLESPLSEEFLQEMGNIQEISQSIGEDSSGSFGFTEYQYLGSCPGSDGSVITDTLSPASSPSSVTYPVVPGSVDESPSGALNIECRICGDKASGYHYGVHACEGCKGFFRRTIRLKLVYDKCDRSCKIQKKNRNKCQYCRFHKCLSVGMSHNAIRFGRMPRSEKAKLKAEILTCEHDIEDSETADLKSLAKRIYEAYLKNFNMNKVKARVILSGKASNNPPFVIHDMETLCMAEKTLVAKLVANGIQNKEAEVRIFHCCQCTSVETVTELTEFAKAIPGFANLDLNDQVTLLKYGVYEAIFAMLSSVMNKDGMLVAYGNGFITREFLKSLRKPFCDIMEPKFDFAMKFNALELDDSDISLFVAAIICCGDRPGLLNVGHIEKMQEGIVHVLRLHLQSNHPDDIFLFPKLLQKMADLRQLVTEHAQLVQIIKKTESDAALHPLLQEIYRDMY

CC(C)=CC1C(C(=O)OCc2coc(Cc3ccccc3)c2)C1(C)C (stereo unspecified)
inactive: activation [1] 3.96% | max response [2] -0.283% | max response [3] -23.8% | max response [4] 0.368% | Potency [5] | max response [6] 7.41%
